About 2,600 (0.84%) of roughly 310,000 compounds were called active.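 The calls were made as follows: active = fluorescence ratio B-score at or below minus 3 SD of library scores, with starting-brightness B-score within 2 SD (cut at about -4.2 in these data); inactive = the rest.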 For the sample, actives were picked, then their nearest neighbours and some compounds at random.
The compounds below were run against Inward rectifier potassium channel 2 (Mus musculus) (UniProt P35561) (assay: inhibitors of mouse Kir2.1 inward-rectifier potassium channel (AID 1672;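 also: channel flux triggered by added potassium and thallium sulfate stimulus; B-score of peak minus minimum fluorescence over baseline after thallium stimulus; more negative B-score means stronger Kir2.1 block with less thallium influx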)). Conditions: HEK293-Kir2.1, FluxOR thallium flux fluorescence; at 10 µM; stronger effect = lower value.
Inward rectifier potassium channel 2 (Mus musculus), sequence (P35561 whole entry, looked up): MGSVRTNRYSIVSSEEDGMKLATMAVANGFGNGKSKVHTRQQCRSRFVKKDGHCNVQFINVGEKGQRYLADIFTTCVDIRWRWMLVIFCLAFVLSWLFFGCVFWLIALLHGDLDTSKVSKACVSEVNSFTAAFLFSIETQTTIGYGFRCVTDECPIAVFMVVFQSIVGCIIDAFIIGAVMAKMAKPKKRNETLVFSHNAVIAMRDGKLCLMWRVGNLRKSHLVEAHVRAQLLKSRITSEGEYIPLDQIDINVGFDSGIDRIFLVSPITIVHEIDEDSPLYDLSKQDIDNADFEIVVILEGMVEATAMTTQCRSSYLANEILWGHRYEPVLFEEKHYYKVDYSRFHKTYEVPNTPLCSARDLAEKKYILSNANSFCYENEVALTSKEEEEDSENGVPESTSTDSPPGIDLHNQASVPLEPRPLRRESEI

SMILES | B-score
CC(=O)Nc1ccc(C(=O)Nc2cccc(S(=O)(=O)NC3=NCCC3)c2)cc1 | -0.82 (inactive)
NS(=O)(=O)c1ccc(CCNC(=O)NC2CCCCC2)cc1 | -0.34 (inactive)
Cc1cc(C)c(S(=O)(=O)NCC(c2ccc3c(c2)OCO3)N2CCOCC2)c(C)c1 (stereo unspecified) | -1.24 (inactive)
Cc1ccccc1NC(=O)COc1cccc2c1CCNC2=O | -0.1 (inactive)
CC(C)NC(=S)N1CCN(C(c2ccccc2)c2ccccc2)CC1 | 0.81 (inactive)
COc1ccccc1OCC(O)CN1CCOCC1 (stereo unspecified) | 1.4 (inactive)
CC1(C)NC(=O)N(CCOc2cccc(Oc3ccccc3)c2)C1=O | -4.68 (active)
COCCCNC(=S)N(Cc1ccccc1)Cc1ccc(F)cc1 | -4.64 (active)
CC1CC(=S)Nc2ccccc2N1Cc1ccccc1 (stereo unspecified) | -4.8 (active)
COc1ccc(CCC(C)N2CCc3ccccc3C2)cc1 (stereo unspecified) | -8.02 (active)
O=C1c2ccccc2C(=O)c2c1cccc2N1CCN(C/C=C/c2ccccc2)CC1 | 1.06 (inactive)
O=C(Cc1ccc(S(=O)(=O)N2CCOCC2)s1)NCCOc1ccccc1F | -0.88 (inactive)
O=C(NC1CCN(Cc2ccccc2)CC1)c1c(F)cccc1F | 0.03 (inactive)
CC(OC(=O)C1CC(=O)N(Cc2ccccc2)C1)C(=O)Nc1ccccc1[N+](=O)[O-] (stereo unspecified) | -1.36 (inactive)
O=C(NC(Nc1nc2ccc([N+](=O)[O-])cc2s1)(C(F)(F)F)C(F)(F)F)c1ccccc1 | -10.5 (active)
COc1ccc(-c2cc(C(=O)N/N=C/c3cccnc3)c3ccccc3n2)c(OC)c1 | 0.47 (inactive)
COc1ccccc1OCCNCC(O)COc1cccc2[nH]c3ccccc3c12 (stereo unspecified) | -4.77 (active)
O=S(=O)(NCCCc1ccccc1)c1ccc(Br)cc1 | -0.26 (inactive)
Cc1ccc(CN2CCN(c3ccccc3Cl)CC2)o1 | -1.98 (inactive)
COc1ccccc1C(=O)Nc1ccccc1C(=O)Nc1ccccc1 | 1.53 (inactive)
Cc1c(C)n2c(SCC(=O)NC3CCCC3)nnc2[nH]c1=O | 0.79 (inactive)

SMILES | B-score
CC1(C)C=Cc2c(ccc3c2OC[C@@H](c2ccc(O)cc2O)C3)O1 | 0.26 (inactive)
Cc1ccc(NC(=O)CSc2nc(=O)n(CCN(C)C)c3c2CCCC3)c(C)c1 | -0.41 (inactive)
O=C(/C=C/c1ccc(Cl)cc1Cl)c1cccnc1 | -4.49 (active)
O=C(O)C1C2C=CC(C2)C1C(=O)NCc1ccccc1 (stereo unspecified) | -0.26 (inactive)
c1ccc2cc(OCCN3CCCC3)ccc2c1 | 1.22 (inactive)
S=C(Nc1ccc(Br)cc1Cl)NC1CCN(Cc2ccccc2)CC1 | -0.65 (inactive)
COc1cccc(CC2(CO)CCCN(Cc3ccc(OC(F)F)cc3)C2)c1 (stereo unspecified) | -1.05 (inactive)
CCN1CCN(c2ccc(S(=O)(=O)N3CCCCC3)cc2NC(=O)c2cccc(NC(C)=O)c2)CC1 | 0.95 (inactive)
CC1(C)CC[C@]2(C(=O)O)CC[C@]3(C)C(=CCC4[C@@]5(C)CC[C@H](O)C(C)(C)C5[C@H](O)C[C@]43C)[C@@H]2C1 (stereo partly specified) | -0.05 (inactive)
O=C(NCC(c1ccco1)N1CCc2ccccc21)c1cccc(F)c1 (stereo unspecified) | -0.73 (inactive)
COc1ccc(OCC(O)CN(C)C(=O)C(C)Oc2ccccc2)cc1 (stereo unspecified) | -0.09 (inactive)
COc1ccc(Nc2ncnc3sc(-c4ccccc4)cc23)c(OC)c1 | 0 (inactive)
O=C(Cc1cccc2ccccc12)NCCC1=CCCCC1 | -1.35 (inactive)
C(=C\c1ccccc1)/CSc1nnc(-c2cccnc2)n1Cc1ccco1 | -6.26 (active)
CCOc1ccc(CCNC(=O)COC(=O)c2ccc(F)c(S(=O)(=O)N3CCOCC3)c2)cc1OCC | 0.3 (inactive)
CCS(=O)(=O)c1cc([N+](=O)[O-])c(Sc2ccccc2N)s1 | 0.71 (inactive)
Cc1ccn2c(=O)nc(SCC(=O)NCc3ccc(F)cc3)nc2c1 | -1.27 (inactive)
OC(CNCc1ccc2c(c1)OCO2)COc1ccccc1 (stereo unspecified) | 0.51 (inactive)
COc1ccc(NC(=O)CSc2nnc(-c3cccs3)n2Cc2ccco2)cc1OC | 0.49 (inactive)
CC(OC(=O)CCCc1c[nH]c2ccccc12)C(=O)Nc1ccc(S(N)(=O)=O)cc1 (stereo unspecified) | -0.01 (inactive)
N#Cc1cccc(Nc2c3c(nc4ccccc24)CCCC3)c1 | -0.49 (inactive)

SMILES | B-score
CCC(Cc1ccccc1)NS(=O)(=O)c1ccc2c(c1)NC(=O)CS2 (stereo unspecified) | -7.18 (active)
COc1ccc2c(c1)C(C)=CC(C)(C)N2C(=O)Nc1ccccc1 | -0.17 (inactive)
COc1ccc(N2CC(NS(=O)(=O)c3ccc4ccccc4c3)CC2=O)cc1 (stereo unspecified) | 0.13 (inactive)
O=C(O)C1CC=CCC1C(=O)Nc1ccccc1C(=O)N1CCN(c2ccccc2)CC1 (stereo unspecified) | -0.23 (inactive)
CN1CCN(C2Cc3ccc(Cl)cc3Sc3ccc(F)cc32)CC1 (stereo unspecified) | -1.17 (inactive)
O=C(/C=C/c1ccc(Cl)c([N+](=O)[O-])c1)c1cccnc1 | -0.86 (inactive)
CC(C)(c1ccccc1)c1ccc(OCCN)cc1 | -6.43 (active)
COc1ccc(-c2c(C#Cc3ccccc3)c3ccccc3n2C)cc1 | 0.01 (inactive)
O=C(Nc1cccnc1)c1cc(Cl)ccc1Cl | 0.72 (inactive)
COc1cccc(CC2(CO)CCCN(Cc3nc(-c4cccs4)oc3C)C2)c1 (stereo unspecified) | -0.22 (inactive)
CN(C1CCS(=O)(=O)C1)S(=O)(=O)c1ccc2ccccc2c1 (stereo unspecified) | -2.88 (inactive)
O=C(NCCc1c[nH]c2ccccc12)C1CCN(Cc2ccc(Br)cc2)CC1 | -5.88 (active)
COc1ccc(NC(=S)NCCN2CCC(C)CC2)cc1 | -1.95 (inactive)
CCCC[C@@H]1CN=C(N)N1CCCC | 0 (inactive)
Cc1cc2oc3ccc(NCCC4CCCN4C)cc3c(=O)c2cc1C (stereo unspecified) | -7.66 (active)
COc1ccc2c(c1)C(C)=CC(C)(C)N2C(=O)CNCc1ccc2c(c1)OCO2 | -6.62 (active)
Cc1ccc(NC(=S)N(CCCN2CCC(C)CC2)Cc2ccco2)cc1 | -0.74 (inactive)
Cc1ccc2[nH]c3c(c2c1)CN(C(=O)CN1CCN(c2ccccc2)CC1)CC3 | 0.62 (inactive)
CC(=O)Nc1ccc(Nc2c3ccccc3nc3ccccc23)cc1 | 0.07 (inactive)
